Compound activity as filed in PubChem BioAssay.
Rows were chosen to be rich in hits. Some 2.2% of all compounds tested hit in one or more screens of this group.
ATXN2 expr inh = reduces ATXN2 reporter expression in HEK-293 cells | HEK-293 ATXN2-luciferase reporter, luminescence, 24 h | actives 0.72% (n = 360,000) | Potency, µM (series often up to 57 µM), actives largely listed as inhibitors; further: nearly all actives have a fitted effect of over 55% in size
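ATXN2-luciferase reporter cells (luciferase flanked by upstream and downstream ATXN2 gene portions) were treated 24 h at 37 °C with compounds at up to 57 uM. SteadyGlo luminescence gave expression; GF-AFC fluorescence gave viability.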
mIDH1 inhibitor = human IDH1 R132H inhibition; O75874; IDH1-R132H enzyme, NADPH consumption, diaphorase/resazurin fluorescence; Potency, µM (doses to about 76.6 µM), hits mostly inhibitors; actives 0.093% (n = 390,000); further: nearly all actives have a fitted effect of over 65% in size
Target sequence (O75874 whole entry R132H, stated change not applied): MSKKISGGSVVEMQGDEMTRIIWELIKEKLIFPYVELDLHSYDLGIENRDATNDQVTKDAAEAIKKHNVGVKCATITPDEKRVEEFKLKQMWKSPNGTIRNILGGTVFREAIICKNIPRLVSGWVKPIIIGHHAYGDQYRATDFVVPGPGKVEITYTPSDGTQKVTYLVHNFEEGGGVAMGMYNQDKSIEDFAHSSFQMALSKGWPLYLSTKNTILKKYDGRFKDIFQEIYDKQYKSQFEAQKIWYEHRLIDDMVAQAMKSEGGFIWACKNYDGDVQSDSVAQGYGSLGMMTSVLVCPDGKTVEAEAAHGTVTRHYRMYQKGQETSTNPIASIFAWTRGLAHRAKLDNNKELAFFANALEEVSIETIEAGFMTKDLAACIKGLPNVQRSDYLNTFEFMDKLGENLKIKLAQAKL
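IDH1-R132H (0.5 ug/mL) preincubated 30 min with compound, then NADPH (0.016 mM) and alpha-KG (2 mM) added; 80 min at RT, pH 7.5. Remaining NADPH coupled via diaphorase/resazurin to fluorescence (540/590 nm); concentration-response curves normalized to no-enzyme control.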
ATXN viability = cell viability loss in ATXN counter-screen; S2 cells (HEK-293 line with an ATXN2-luciferase reporter) viability, CellTiter-Fluor protease fluorescence, 24 h; Potency, µM (highest dose often 56.7 µM), hits mostly cytotoxic; actives 0.49% (n = 400,000); AID 651635; further: nearly all actives have a fitted effect of over 40% in size
LDHA inh = LDHA (human) enzyme inhibition; P00338; purified LDHA, NADH/diaphorase-resazurin fluorescence; stronger effect = lower value; activity change, % (values are at about 110 or 230 µM); actives 0.15% (n = 480,000); in the data active means activity change below about -30%; inconclusive means mostly about -25% to -30%
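Human LDH5 at 2 nM final in Tris HCl pH 7.4 with 0.06 mM NADH and 0.2 mM pyruvate, reacted 5 minutes at room temperature. Remaining NADH coupled via diaphorase/resazurin; resorufin fluorescence read at 0 and 20 minutes, normalized to enzyme-free and DMSO wells.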
TGFb SMAD3 inh = inhibitors of TGF-b signaling; HepG2 CAGA-GFP TGF-b/SMAD3 reporter, GFP fluorescence, 18 h; TGF-beta stimulated, 500 pg/mL final; Potency, µM (titrated, usually from 46.1 µM), most hits filed as inhibitors; actives 1.2% (n = 410,000); AID 588855; further: nearly all actives have a fitted effect of over 65% in size
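TGF-beta reporter screen: HEPG2 CAGA-GFP, 1% FBS, 500 pg/mL TGF-beta final, 18 h; per-cell GFP summed per well; curves fitted and categorized by class.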
HepG2 tox-1 = counter-screen for TGF-b inhibitors: cytotoxicity in HepG2 cells. actives 0.76% (n = 410,000). Potency, µM (top dose mostly 46.1 µM), hits mostly cytotoxic. HepG2 CAGA-GFP viability, ATP luminescence, 18 h. AID 588856
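HepG2 CAGA-GFP cells (1000/well, DMEM with 1% FBS) received compound, then TGF-beta at 500 pg/mL final, and were incubated 18 hours at 37 degrees C. Viability was read by CellTiter-Glo luminescence. Media-only wells were set as complete cell-killing and DMSO as no toxicity.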
TGFb confirm = confirmation of TGF-b signaling inhibitors in HepG2 reporter cells. shares compounds with TGFb SMAD3 inh. HepG2 CAGA-GFP TGF-b reporter, GFP fluorescence, 18 h; cells stimulated with TGF-beta, 500 pg/mL. Potency, µM (doses to about 46.1 µM), actives largely listed as inhibitors. actives 63% (n = 1,600); further: nearly all actives have a fitted effect of over 65% in size
HepG2 tox-2 = toxic to HepG2 cells in TGF-b counterscreen. shares compounds with TGFb SMAD3 inh. HepG2 CAGA-GFP viability, ATP luminescence, 18 h; cells stimulated with TGF-beta, 500 pg/mL. Potency, µM (titrated, usually from 46.1 µM), hits mostly inhibitors. actives 27% (n = 1,600). AID 720535; further: nearly all actives have a fitted effect of over 70% in size
TGFb CCL64 inh = orthogonal confirmation of TGF-b inhibitors in CCL64 cells. shares compounds with TGFb SMAD3 inh. CCL64 CAGA-GFP reporter, TGF-b stimulated, GFP fluorescence, 18 h. Potency, µM (doses to about 46.1 µM), most hits filed as inhibitors. actives 41% (n = 1,600). AID 720536; further: nearly all actives have a fitted effect of over 65% in size
COP TGFb inh = validation of TGF-b inhibitors in HepG2 COP promoter reporter. Potency, µM (titrated, usually from 46.1 µM), most hits filed as inhibitors. shares compounds with TGFb SMAD3 inh. actives 3% (n = 1,600). AID 720537. HepG2 COP-GFP TGF-b reporter, GFP fluorescence, 18 h; cells stimulated by added recombinant TGF-beta; further: nearly all actives have a fitted effect of over 70% in size
Hits are given with their value; . = inactive; ? = inconclusive; / = not tested or not shown; ! = not confirmed by another sample. Unless noted, the call rests on the fitted dose curve; in most records, active means well fitted curve in the direction sought with a large enough effect; inconclusive means small, poorly fitted or top-dose-only effect, or another doubt; inactive means no such curve, though single readings can be large; an effect the other way counts as inactive or inconclusive.

SMILES	ATXN2 expr inh	mIDH1 inhibitor	ATXN viability	LDHA inh	TGFb SMAD3 inh	HepG2 tox-1	TGFb confirm	HepG2 tox-2	TGFb CCL64 inh	COP TGFb inh
O=C(O)c1ccc(C=NNC(=O)c2cccc3ccccc23)cc1	.	.	.	.	.	.	/	/	/	/
CC(C)Oc1cc(S(=O)(=O)N2CCCCC2)ccc1N	.	.	.	.	.	.	/	/	/	/
O=S(=O)(c1ccc(Cl)cc1Cl)n1ccc2cccnc21	.	.	.	.	.	.	/	/	/	/
CCn1c(=O)cc(OCC(=O)NC(C)c2ccc3c(c2)OCCO3)c2ccccc21 (configuration not stated)	.	.	.	.	.	.	/	/	/	/
COc1ccc2cc(-c3ccccc3F)ncc2c1	.	.	.	.	?	.	.	.	.	.
CCc1ccc(CN(C)CC(O)COc2cccc3ccccc23)cc1 (configuration not stated)	?	.	.	.	?	.	/	/	/	/
Cc1ccnc(NC(=O)CCCOc2cc(=O)n(C)c3ccccc23)c1	1.3µM!	.	.	.	2.2µM	.	5.8µM	4.1µM	26µM	.
Cc1cccc(CS(=O)(=O)c2ncc(Cl)c(C(=O)NCc3ccc4c(c3)OCO4)n2)c1	/	.	?	.	7.9µM	14µM	5.8µM	13µM	2.9µM	?
CC1=Nc2ccccc2/C1=C\c1sc(Nc2ccc(C)cc2)nc1O	.	.	?	.	11µM	.	5.2µM	?	5.2µM	.
COc1ccc(Cc2c(-c3ccccc3)nc3ccc(Br)cn23)c(C)c1	.	/	?	.	10µM	.	?	?	?	.
O=C1COc2ccc(S(=O)(=O)N3CCC(C(=O)NCc4ccc(F)cc4)CC3)cc2N1	.	.	.	.	.	.	/	/	/	/
CC(=O)c1ccc(Nc2nc(-c3ccccc3)nc3ccccc23)cc1	.	.	?	.	.	.	.	.	.	.
CC(=O)N1CCN(c2ccc(NC(=O)c3ccc(Br)o3)cc2Cl)CC1	/	.	.	.	.	.	/	/	/	/
Cc1ccc(C)c(NC(=O)Nc2nnc(N3CCCCC3C)s2)c1 (configuration not stated)	/	/	/	.	/	/	/	/	/	/
CC(=O)Nc1ccc(-c2ccccc2)s1	.	.	.	.	.	.	/	/	/	/
Nc1[nH]nc2nc(N3CCCC3)nc(-c3ccccc3)c12	.	.	.	.	.	.	/	/	/	/
Cc1cc(O)c(C(C[N+](=O)[O-])c2ccc(Cl)cc2Cl)c(=O)o1 (configuration not stated)	.	.	.	.	?	.	/	/	/	/
O=C(N/N=C/c1ccccc1O)c1cccc2ccccc12	/	.	.	.	8.9µM	.	?	?	?	.
COc1ccccc1Nc1nc2c(s1)CCC2	.	.	.	.	.	.	/	/	/	/
O=S(=O)(/C(=C/c1ccc(C(F)(F)F)cc1)c1nc2ccccc2[nH]1)c1ccccc1	?	.	27µM	.	5µM	7.9µM	2.9µM	2.6µM	1.8µM	?
O=[N+]([O-])c1ccc(NC(=S)NCCc2ccc(Cl)cc2)cc1	?	.	?	.	6.31µM	11.2µM	14.6µM	20.6µM	4.61µM	.
CN(CC(=O)Nc1ccc(Cl)cc1F)S(=O)(=O)c1ccc2c(c1)n(C)c(=O)c(=O)n2C	.	.	.	.	.	.	/	/	/	/
CC(C)CCNC(=O)C(c1ccco1)N(Cc1cccs1)C(=O)Cn1nnc2ccccc21 (configuration not stated)	.	.	.	.	7.1µM	.	?	.	?	.
CC(C)C(=O)N1CCN(c2ccc(NC(=O)c3ccc([N+](=O)[O-])o3)cc2)CC1	.	.	.	.	?	.	5.8µM	10µM	?	.
C[C@@]12CCC=C[C@H]1[C@H](c1ccccc1Br)N(Cc1ccccc1)C2=O	.	.	?	.	17.8µM	.	18.4µM	?	?	.
Cc1nn(-c2ccc(F)cc2)c(C)c1NS(=O)(=O)c1ccc2ccccc2c1	?	.	?	.	10µM	.	?	?	?	.
Cc1ccc(NC(=O)Nc2nnc(-c3ccncc3)s2)cc1C	.	.	.	.	7.9µM	.	9.2µM	?	?	.
C[C@]12c3[nH]c4cc(-c5ccco5)ccc4c3CCN1C(=O)[C@@H](CC(=O)NCC13CC4CC(CC(C4)C1)C3)C[C@@H]2C(=O)N1CCOCC1	?	.	?	.	10µM	.	9.2µM	?	?	.
